# The full list was thinned out, with hits kept by preference.
# CBX7 inh: inhibitors of human CBX7 binding to H3K27me3 peptide. O95931. AlphaScreen His6-CBX7 / biotin-H3K27me3 peptide binding; active compounds read low. normalised signal (fraction of DMSO) (no concentration beside the values). hit rate 1.1% among 66,000. AID 1224903; in the data active means normalised signal below about 0.5
# Target sequence (O95931 whole entry, looked up): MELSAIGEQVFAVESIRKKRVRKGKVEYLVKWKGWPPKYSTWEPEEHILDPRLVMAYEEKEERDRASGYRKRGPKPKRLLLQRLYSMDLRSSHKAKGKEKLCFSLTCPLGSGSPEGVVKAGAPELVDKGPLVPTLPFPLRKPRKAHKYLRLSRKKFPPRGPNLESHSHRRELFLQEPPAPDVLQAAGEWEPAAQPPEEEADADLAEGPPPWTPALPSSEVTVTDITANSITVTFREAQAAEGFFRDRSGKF
# * hit, by the source's call; ! = repeats disagree.
SMILES,CBX7 inh
CC1CC(C)CN(S(=O)(=O)c2ccc(C(=O)Nc3nnc(-c4cccs4)o3)cc2)C1 (configuration not stated),0.877
Cc1nc2ccccn2c1-c1csc(Nc2ccc(Br)cc2)n1,1.02
COc1ccc(NC(=O)c2c[nH]n3c(=O)cc(C4CCN(C(=O)OC(C)(C)C)CC4)nc23)cc1OC,0.892
CCCCCCCNC(=O)CC(C(=O)N1CCc2ccccc21)n1ccnc1 (configuration not stated),0.876
Cc1cccc(Nc2cc(C(=O)O)c3ccccc3n2)c1C,0.793
Cc1ccc(CNc2ccc3c(c2)nc(C)n3C)cc1,0.958
O=C(NC1CCCC1)c1ccc2c(c1)N(Cc1ccc(Cl)cc1)C(=O)c1ccccc1S2=O (configuration not stated),1.01
O=C(Nc1ccc(Br)cc1F)c1cnc2ccccn2c1=O,1.07
CC1CCN(S(=O)(=O)c2ccc(C(=O)Nc3nc(-c4ccncc4)cs3)cc2)CC1,0.998
Cc1ccccc1N1C(=O)c2ccccc2C1Nc1ccc(F)cc1F (configuration not stated),0.934
CCc1ccc(C2CC(c3ccc(OC)c(OC)c3OC)n3ncnc3N2)cc1 (configuration not stated),1.06
O=C(O)C1CCN(c2nc(-c3cccc4ccccc34)cs2)CC1,1.05
COc1ccc(C(=O)NCCc2cc3ccc(C)c(C)c3[nH]c2=O)cc1,1.22
CCC(=O)N1CCc2cc(S(=O)(=O)N3CCN(c4cccc(C)c4C)CC3)ccc21,1.06
Cc1ccc2nc(-c3ccccn3)c(Nc3ccc(F)cc3)n2c1,0.212*
CCN(CC)c1ccc(Nc2nc(-c3c(C)nc4ncccn34)cs2)cc1,0.331*
c1cnc2c(SCC3CCOCO3)cccc2c1 (configuration not stated),1.08
COc1ccc2c(c1)c(/C=C/c1nc3ccccc3c(=O)n1-c1ccccc1C)c(C)n2C,1.12
CC1CC(C)CN(S(=O)(=O)c2ccc(C(=O)Nc3nnc(-c4ccc(Cl)s4)o3)cc2)C1 (configuration not stated),0.395*
CCN(Cc1ccccc1)S(=O)(=O)c1ccc2oc(C(=O)O)c(C)c2c1,1.18
Cc1ccc2oc(-c3cccc(NC(=O)c4cccc(F)c4)c3C)nc2c1,1.02
CCCc1nc(Nc2nc3ccccc3o2)ncc1C(=O)OCC,1.06
CCOC(=O)c1cnc2ccc(OCC)cc2c1Nc1ccc(OCC)cc1,1.09
Cc1ccc(-c2nnc(Nc3ccc4c(c3)ncn4C)c3ccccc23)cc1,0.582
CCOC(=O)c1oc2ccccc2c1NC(=O)c1ccc(OC)cc1,1.15
SMILES,CBX7 inh
Cc1cccc(Nc2nc(-c3ccncc3)cs2)c1,0.716
CC1CCN(S(=O)(=O)c2ccc(C(=O)Nc3nc(-c4ccccn4)cs3)cc2)CC1,0.962
CCOc1ccc(NC2c3ncccc3C(=O)N2Cc2ccc(F)cc2)cc1 (configuration not stated),0.497*
Cc1ccc(C)c(-c2[nH]c(-c3ccc(O)cc3)nc2-c2ccccc2)c1,0.58
Cc1ccc(C)c(Cn2c(SCc3ccc(F)cc3)nc3ccncc32)c1,0.89
CC(C)(C)C1CCc2onc(C(=O)NCCc3ccccc3)c2C1 (configuration not stated),0.939
COc1ccc(C(=O)Nc2nc(-c3ccccc3)cs2)cc1OC,0.834
CCN(CC)CC(=O)Nc1c2c(nc3c1CCC3)CCC2,1.02
COc1cccc(OC)c1C(=O)Nc1ccc(S(=O)(=O)Nc2nccs2)cc1,1.02
COCc1nnc(NC(=O)c2ccc(S(=O)(=O)N(C)C3CCCCC3)cc2)o1,0.155*
CCN(CC)CCNC(=O)c1cnc(Nc2ccccc2OC)c2ccccc12,1.22
O=C(Nc1nc2ccccc2s1)c1ccc2c(=O)n3c(nc2c1)CCCCC3,1.04
CCOC(=O)N1CCC(NC(=O)CC2Oc3ccc(Cl)cc3NC2=O)CC1 (configuration not stated),1.02
O=C1Nc2ccccc2OC1CC(=O)N1CCC(Cc2ccccc2)CC1 (configuration not stated),0.889
COc1ccc(-c2noc(CC(=O)Nc3ccccc3)c2-c2ccc(OC)cc2)cc1,0.667
COc1ccc(OC)c2[nH]c(=O)c(CCNC(=O)COc3ccc(Cl)cc3)cc12,1.05
COc1cc(-c2nc(-c3ccc(C)c(C)c3)c(-c3ccc(C)c(C)c3)[nH]2)cc(OC)c1O,0.494*
Fc1ccc(-c2cc(C(F)(F)F)n3ncnc3n2)cc1,0.474*
CC(C(=O)NCc1ccccc1)C1Sc2ccccc2N(Cc2cccc(Cl)c2)C1=O (configuration not stated),0.86
Cc1cccc(Nc2nc(-c3sc(N)nc3C)cs2)c1,0.483*
COc1ccc(-c2cc(C(=O)NC3CCCC3)no2)cc1,1.25
c1ccc2[nH]c(-c3c[nH]c4ccccc34)nc2c1,0.86
O=C(C1CCC1)N1CCc2cc(S(=O)(=O)NCCc3ccc(Cl)cc3)ccc21,0.944
COc1cc(NC(=O)c2ccc(CNc3c(N4CCC(C)CC4)c(=O)c3=O)cc2)cc(OC)c1,0.997
CCCCN(CCCC)S(=O)(=O)c1ccc(C(=O)Nc2nnc(C3CC3)o2)cc1,0.0448*
SMILES,CBX7 inh
Fc1ccc(C(c2ccccc2)N2CCN(CCCc3c[nH]c4ccccc34)CC2)cc1 (configuration not stated),0.512
CCC(=O)Nc1nc(C)c(-c2csc(Nc3ccc(C(=O)O)cc3)n2)s1,0.0882*!
COc1ccccc1-c1cc(C(F)(F)F)nc(NCCc2ccccc2)n1,1.59
CCOc1ccc(Nc2nc(-c3sc(NC(=O)CC)nc3C)cs2)cc1,0.43*
O=C(CCCOc1ccccc1)Nc1ccc(N2CCOCC2)cc1,0.843
Cc1nc2ccc(C(=O)NCCC(C)C)cc2nc1C,1.01
COc1cccc(OC)c1C(=O)Nc1cccc(-c2nc3cc(C)ccc3o2)c1,0.905
CCN(Cc1ccccc1)S(=O)(=O)c1ccc(C(=O)Nc2nnc(C)o2)cc1,0.00312*
O=C(c1c[nH]c2ccc(S(=O)(=O)N3CCCCC3c3cccnc3)cc2c1=O)N1CCCC1 (configuration not stated),1.02
CCN(CC)c1ccc(Nc2nc(-c3c(C)nc4sccn34)cs2)cc1,0.104*
Cc1cc(N2CC(C)CC(C)C2)nc2ccc(NC(=O)CCC(=O)NC3CCCCCC3)cc12 (configuration not stated),1.04
CC(C)(C)n1cnc2cc(NCc3ccncc3)ccc21,0.959
COc1ccc(C(=O)CC2(O)C(=O)N(Cc3ccccc3C)c3ccccc32)c(OC)c1 (configuration not stated),0.916
CC1CCCCC1NC(=O)C1CCCN(c2nc3ccccc3o2)C1 (configuration not stated),1.02
CCCn1cnc2cc(NCc3cccc(OC)c3OC)ccc21,0.673
COc1cccc(Nc2nc(-c3ccc(OC)c(Br)c3)cs2)c1,0.7
O=C(CSc1n[nH]c(-c2ccncc2)n1)c1ccc(Br)cc1,0.232*
Cc1ccc2nc(-c3ccncc3)c(Nc3ccccc3C)n2c1,0.893
Cc1ccc(C(=O)Nc2nnc(COc3ccc(C(C)(C)C)cc3)s2)cc1,0.983
Cc1ccc(-c2csc(NC(=O)c3ccc(S(=O)(=O)N(C)c4ccccc4)cc3)n2)cc1,0.995
COc1ccc(NC(=O)CSc2nnc(Cc3cc(=O)[nH]c(=O)[nH]3)n2-c2ccccc2)cc1,1.07
COc1cc(CNc2ccc3[nH]c(=O)[nH]c3c2)cc(Br)c1OCc1cccs1,0.815
Fc1ccc(-c2[nH]c(-c3cccs3)nc2-c2ccccc2)cc1,0.89

# Screening results deposited in PubChem by Bradner/Qi Labs at DFCI.
